Source: PubChem
CYP2C9 inhib = inhibitors of human CYP2C9. inhibition, % at 5 µM. CYP2C9 Supersomes, luciferin-H conversion, luminescence. 96,000 tested, 20% active. P11712;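 active means blocking of liver enzyme CYP2C9 beyond about 50% at 5 µM, limit read from the data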
Target sequence (P11712 whole entry, looked up): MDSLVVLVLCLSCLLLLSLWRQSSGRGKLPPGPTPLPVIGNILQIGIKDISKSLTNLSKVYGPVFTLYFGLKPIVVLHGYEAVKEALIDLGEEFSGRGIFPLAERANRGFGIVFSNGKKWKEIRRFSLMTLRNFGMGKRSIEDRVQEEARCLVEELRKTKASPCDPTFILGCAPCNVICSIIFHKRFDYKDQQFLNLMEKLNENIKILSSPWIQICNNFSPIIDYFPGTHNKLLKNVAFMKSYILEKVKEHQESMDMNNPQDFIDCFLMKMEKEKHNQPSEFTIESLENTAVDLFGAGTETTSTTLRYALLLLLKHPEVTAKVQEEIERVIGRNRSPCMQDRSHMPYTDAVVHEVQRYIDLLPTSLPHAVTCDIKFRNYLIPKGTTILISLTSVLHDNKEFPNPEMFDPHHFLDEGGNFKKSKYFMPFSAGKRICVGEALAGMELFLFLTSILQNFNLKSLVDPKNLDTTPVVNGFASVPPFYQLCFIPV
sEH activator = soluble epoxide hydrolase (human) activation | P34913 | purified human sEH enzymatic activity, activator screen | activation, % at 2 µM | 91,000 tested, 0.04% active | AID 717; in the data active means activation above about 37%
CYP2C19 act = activators of human cytochrome P450 2C19; AID 1025; recombinant CYP2C19, luciferin-H EGE luminescence; stronger effect = higher value; 0 = fully inhibited enzyme, 1 = untreated enzyme; 96,000 tested, under 10 active; activation factor at 5 µM; P33261;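 active means activation factor of at least 2 at 5 µM in the primary screen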;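 further: 0 = wells with 2.5 mM tranylcypromine and 1 = vehicle-only wells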
CYP2C19 inhib = inhibitors of human CYP2C19. CYP2C19 Supersomes, luciferin-H EGE luminescence, 30 min. inhibition, % at 5 µM. 96,000 tested, 21% active;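 active means CYP2C19 inhibition above a set limit at 5 µM in the primary screen, cut at about 50% in these data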;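 further: plate controls were negative control wells for no effect and 2.5 mM tranylcypromine positive control for full effect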
sEH inhibitor = blocks human soluble epoxide hydrolase activity | AID 707 | 91,000 tested, 0.34% active | inhibition, % at 2 µM | P34913 | recombinant human sEH enzymatic activity assay; in the data active means inhibition above about 80%
CYP2C9 act = increases human cytochrome P450 2C9 activity | AID 1024 | 96,000 tested, 1.4% active | activation factor at 5 µM | recombinant CYP2C9, luciferin-H conversion, luminescence; stronger effect = higher value; factor 1 = untreated enzyme, 0 = blocked | P11712;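 active means activation factor of 2 or more for CYP2C9 at a 5 µM dose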;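 further: 0 = sulfaphenazole-blocked wells and 1 = vehicle-only wells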
* marks the source's active call; other numbers are inactive results; . = no result given. In the library only some 27% were active in any assay of this set; here they are far more common.

SMILES	CYP2C9 inhib	sEH activator	CYP2C19 act	CYP2C19 inhib	sEH inhibitor	CYP2C9 act
Cc1nc(C(=O)Nc2ccccc2Cl)cc2c1[nH]c1ccccc12	21	13	1	-3	-10	0.8
O=C(c1ccccc1)N1CCN(C(=O)c2ccccc2Br)CC1	31	15	0.4	56*	-16	0.7
COc1cccc(NC(=O)CSc2nc(C)cs2)c1	24	-6	0.2	82*	4	0.8
CCOC(=O)CN(C(=O)CSc1nnc(COc2ccc(OC)cc2)n1C)c1ccccc1	35	14	1.1	-8	-12	0.6
CCOc1ccc(S(=O)(=O)NCCSCc2ccco2)cc1	-3	-13	0.6	42	13	1
COc1cccc(N2CCN(C(=O)NC3CCCCC3)CC2)c1	56*	-19	0.7	30	23	0.4
CCn1c(SCC(N)=O)nc2ccccc2c1=O	-8	1	1.1	-11	-2	1.1
CCNC(=O)COc1ccc2ccccc2c1	5	-9	0.9	14	9	0.9
O=C(Nc1nccs1)c1ccc(Cl)c(S(=O)(=O)N2CCOCC2)c1	25	-18	0.8	18	18	0.7
O=S(=O)(NCc1ccccc1)c1cccs1	7	-10	0.5	51*	10	0.9
CC(C)Cn1c(SCC(=O)c2ccc(Cl)s2)nnc1-c1ccco1	72*	-5	0.3	67*	4	0.3
COc1ccc(-c2nsc(SCC(=O)Nc3cc(C)on3)n2)cc1	54*	6	0.6	42	-2	0.5
COc1cc(CN2CCN(S(=O)(=O)c3ccc(NC(C)=O)cc3)CC2)cc(OC)c1O	35	.	0.9	10	.	0.6
COC(=O)CSc1nc2c(c(=O)n(C)c(=O)n2C)n1CCCc1ccccc1	85*	.	0.3	67*	.	0.1
CC(CN1CCCCC1)OC(=O)c1ccc(Cl)cc1 (centres undefined)	3	8	0.6	37	-8	1
CC(O)CNC(=O)c1ccc(-c2nn(C)c(=O)c3ccccc23)cc1 (centres undefined)	23	2	0.9	12	-4	0.8
O=C(Nc1ccn(Cc2c(F)c(F)cc(F)c2F)n1)c1ccc(COc2cc(Cl)ccc2Cl)o1	19	-5	0.9	13	6	0.8
CC(OC(=O)c1ccccc1NCc1ccco1)C(=O)Nc1ncc(Cl)cc1Cl (centres undefined)	81*	.	0.3	66*	.	0.2
COc1ccc(N2CCN(C(=O)c3ccncc3)CC2)cc1	39	-6	0.2	79*	9	0.6
Cc1cccc(N(CC(N)=O)C2SC(=O)N(c3ccccc3)C2=O)c1 (centres undefined)	-17	9	0.9	9	-9	1.2
CCN(C(=O)COc1cc(=O)n(C)c2ccccc12)c1cccc(Cl)c1	-57	0	0.3	69*	-1	1.6
COc1ccc(N2CCN(C(CNC(=O)c3ccc4c(c3)OCO4)c3cccnc3)CC2)cc1 (centres undefined)	28	-7	0.8	17	7	0.7
COc1ccc(Cc2nc(C(=O)Nc3ccccc3)cs2)cc1	90*	-16	0.1	88*	14	0.1
Cc1ccnc(NS(=O)(=O)c2ccc(Oc3ccccc3)cc2)c1	46	1	0.3	67*	-1	0.5
COc1ccc(S(=O)(=O)C(C#N)c2nc3ccccc3nc2N2CCC(C)CC2)cc1 (centres undefined)	-8	.	1	-3	.	1.1
SMILES	CYP2C9 inhib	sEH activator	CYP2C19 act	CYP2C19 inhib	sEH inhibitor	CYP2C9 act
CCN1CCN(Cc2ccc(NC(=O)Nc3cccs3)cc2)CC1	-22	-19	1.3	-30	19	1.2
Cc1ccc(-c2cc(C(=O)N/N=C/c3c(C)nn(C)c3C)c3ccccc3n2)c(C)c1	96*	15	0.1	94*	-14	0
Oc1cccc(C=NCc2ccccc2)c1	-3	-1	0.9	6	-1	1
Brc1ccc(CN2CCSCC2)cc1	44	12	0.4	59*	-12	0.6
CCOC(=O)C1CCCN(C(=O)c2cc3ncc(Br)cn3n2)C1 (centres undefined)	-3	5	1	2	-8	1
CC1=CC(C)(C)n2c(O)c(C3=NC(=S)NC3=O)c3cc(OC(=O)c4cccc5ccccc45)cc1c32	-3	0	1.1	-10	4	1
CNc1oc(-c2cccs2)nc1C#N	-29	18	1	1	-20	1.3
COc1ccc(-c2noc(CN3CCN(c4ccccc4)CC3)n2)cc1	23	.	0.8	21	.	0.8
COc1nc2c(C)cccc2cc1-c1noc(-c2ccco2)n1	15	14	0.8	23	-14	0.8
NC(=O)c1ccc(C2SCC(=O)N2Cc2ccccc2)cc1 (centres undefined)	16	-11	0.8	23	11	0.8
COc1ccc(Nc2ncc(C(=O)N3CCN(c4ccc(F)cc4)CC3)c3ccccc23)cc1	66*	14	0.4	61*	-11	0.3
COc1ccc(Oc2cn[nH]c2-c2ccc(O)cc2O)cc1	99*	-2	0	100*	3	0
Nc1nnc(-c2ccccc2)c(-c2ccccc2)n1	1	-26	0.8	16	22	1
COC(=O)c1ccc(C(=O)OC)c(NC(=O)N2c3ccccc3Sc3ccccc32)c1	51*	-21	0.9	12	20	0.5
CCCOc1ccccc1NC(=O)c1ccc(N)cc1	-168	11	0.6	39	-12	2.7*
COc1ccc2c(c1)[nH]c1c(=O)n(CCc3cnc[nH]3)cnc12	96*	11	0.2	85*	-9	0
O=C(CN(Cc1ccccc1)C(=O)CCC(=O)Nc1nccs1)NCc1ccco1	26	.	0.4	61*	.	0.7
COc1ccc(NC(=O)c2cc(CC(C)C)on2)cc1OC	-31	.	0.8	24	.	1.3
O=C1c2ccccc2C(=O)N1OCc1ccc(Cl)cc1	-13	-1	0.4	64*	4	1.1
Cc1ccc(-n2nc3c(c2NC(=O)c2cccs2)CSC3)cc1	72*	9	0.8	22	-9	0.3
COC(=O)C1=C(C)OC(N)=C(C#N)C1c1ccccc1 (centres undefined)	44	-5	0.2	83*	8	0.6
O=C(Nc1ccccc1Cl)N1CCn2c(nc3ccccc32)C1	22	-17	0.5	52*	18	0.8
Cc1ccc(NC(=O)c2ccc(S(=O)(=O)N3CCC(C)CC3)cc2)cc1	26	-12	0.8	23	14	0.7
CCn1c(SCc2nc3ccccc3c(=O)[nH]2)nnc1-c1cccnc1	-6	-1	0.1	90*	0	1.1
CCOC(=O)c1sc(C)c2c(=O)n(CCCN3CCOCC3)cnc12	-20	.	1.1	-14	.	1.2
